Results on 37 compounds are retold here after the supplement of paper PMC9694430.
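Also: purified Escherichia coli-expressed rice kinase domain construct.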

The first test concerns LOC_OS02G14120-cb001. Put plainly: thermal shift delta Tm vs DMSO control; higher = stronger stabilization (binding). Particulars: 12.5 µM; protein concentration 2 µM. The essentials:
(§1)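 Heating from 25°C to 95°C at 0.05°C/s, fluorescence was recorded for 19.5 μl wells of 2 μM E. coli-expressed, purified rice kinase domain in 100 mM potassium phosphate pH 7.5, 150 mM NaCl, 10% glycerol and 5 × SYPRO Orange with compound in DMSO. Boltzmann fits gave melting temperatures for this differential scanning fluorimetry assay. The shift reported is the mean of three replicates against the DMSO-only protein.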
As for `O=C1NC(=O)C(=Cc2ccc(-c3ccc(F)cc3)o2)S1` (stereo in doubt), the “thermal shift delta Tm” value is 0.34 °C.

`CONC(=O)c1ccccc1Nc1cc(Nc2cc(C)nn2C(C)C)ncc1Cl`: the “thermal shift delta Tm” value worked out at 3.22 °C.

Turning to `O=C(O)c1ccc2c3c1cccc3c(=O)n1c3ccccc3nc21`, the “thermal shift delta Tm” value amounted to 3.53 °C.

For `OC1CCC(Oc2cccc3cnc(Nc4ccc5nc[nH]c5c4)nc23)CC1` (centres undefined), the “thermal shift delta Tm” value turned out to be 11.4 °C.

As for `CN1CCN(Cc2ccc(-c3cnc4[nH]cc(-c5ccc6[nH]ccc6c5)c4c3)cc2)CC1`, the “thermal shift delta Tm” value is 10.8 °C.

Regarding `Cc1cc(N2CCOCC2)cc2[nH]c(-c3c(NC[C@@H](O)c4cccc(Cl)c4)cc[nH]c3=O)nc12`, the “thermal shift delta Tm” value is 1.99 °C.

With `S=C(NCc1ccc2c(c1)OCO2)N1CCN(c2ncnc3c2oc2ccccc23)CC1` [Amuvatinib (MP-470)], the “thermal shift delta Tm” value was 0.42 °C.

In the case of `COc1cc2c(N3CCN(C(=O)Nc4ccc(OC(C)C)cc4)CC3)ncnc2cc1OCCCN1CCCCC1` [Tandutinib (MLN518)], the “thermal shift delta Tm” value came out at 0.24 °C.

Regarding `COc1cc(-c2cc(-c3ccc(N4CCNCC4)cc3)cnc2C)cc(OC)c1OC`, the “thermal shift delta Tm” value worked out at 1.25 °C.

Consider `O=C(Nc1ccc(OC(F)(F)F)cc1)c1sccc1NCc1ccnc2ccccc12`, for which the “thermal shift delta Tm” value stood at 0.49 °C.

As for `Cc1nc2ccc(-n3ncc(C(=O)c4cc5ccccc5[nH]4)c3N)cc2[nH]1`, the “thermal shift delta Tm” value came to 0.03 °C.

For `CC(C)n1ncnc1-c1cn2c(n1)-c1ccc(O[C@@H](C)C(N)=O)cc1OCC2`, the “thermal shift delta Tm” value turned out to be 0.43 °C.

For `O=C(O)[C@]1(Cc2cccc(Nc3nccs3)n2)CC[C@@H](Oc2cccc(Cl)c2F)CC1`, the “thermal shift delta Tm” value was found to be 13.5 °C.

Turning to `O=C(O)CCC(=O)Nc1ccc(Br)cn1` [Bikinin], the “thermal shift delta Tm” value turned out to be 0.3 °C.

Regarding `CCOc1cc2ncc(C#N)c(Nc3ccc(OCc4ccccn4)c(Cl)c3)c2cc1NC(=O)/C=C/CN(C)C` [Neratinib (HKI-272)], the “thermal shift delta Tm” value is 1.97 °C.

Turning to `O=C(Nc1cccc(C(F)(F)F)c1)c1cccc2cc(Oc3cc(CO)ncn3)ccc12`, the “thermal shift delta Tm” value was 0.55 °C.

As for `CC1(C)C=Cc2c(ccc3c2OC[C@@H](c2ccc(O)cc2O)C3)O1` [Glabridin], the “thermal shift delta Tm” value is 0.34 °C.

On to `COc1ccccc1-c1cc(Nc2cccc(CS(N)(=O)=O)c2)ncn1`, for which the “thermal shift delta Tm” value amounted to 1.66 °C.

On to `Cc1ccc(C(=O)Nc2ccc(Oc3cc4cnn(C)c4cc3-c3cn[nH]c3)c(F)c2)c(=O)n1-c1ccc(F)cc1`, for which the “thermal shift delta Tm” value came out at 5.05 °C.

For the compound `CCS(=O)(=O)c1cccc(-c2cc(C(=O)NC3CCN(C)CC3)c(C)c3[nH]c4ncc(C)cc4c23)c1`, the “thermal shift delta Tm” value was 10.6 °C.

In the case of `CCc1cncnc1N1CCN(Cc2nc3ccc(C(F)(F)F)cc3[nH]2)CC1`, the “thermal shift delta Tm” value was -0.72 °C.

Consider `Cc1ccc(NC(=O)c2ccc(CN3CCN(C)CC3)cc2)cc1Nc1nccc(-c2cccnc2)n1` [Imatinib (STI571)], for which the “thermal shift delta Tm” value was determined as 1.22 °C.

Take `CCn1c(=O)c(-c2ccc(Cl)cc2Cl)cc2cnc(Nc3ccc(N4CCNCC4)c(F)c3)nc21`: the “thermal shift delta Tm” value worked out at 7.16 °C.

In the case of `COc1cc(N2CCN(C)CC2)ccc1Nc1ncc2c(n1)N(C)c1ccccc1C(=O)N2`, the “thermal shift delta Tm” value is 2.52 °C.

`CCn1c(-c2nonc2N)nc2cnc(Oc3cccc(NC(=O)c4ccc(OCCN5CCOCC5)cc4)c3)cc21`: the “thermal shift delta Tm” value was -0.13 °C.

Consider `O=C1Cc2c([nH]c3ccc(Br)cc23)-c2ccccc2N1` [Kenpaullone], for which the “thermal shift delta Tm” value was determined as 2.5 °C.

Consider `COC(=O)Nc1ccc(-c2nc(N3CCOCC3)c3cnn(C4CCN(C(=O)OC)CC4)c3n2)cc1`, for which the “thermal shift delta Tm” value was -0.24 °C.

For the compound `Nc1ncc(-c2ccnc(Nc3ccncc3)n2)c(CC2CC2)n1`, the “thermal shift delta Tm” value came to 3.13 °C.

With `C=CC(=O)Nc1ccc2ncnc(Nc3cccc(Br)c3)c2c1`, the “thermal shift delta Tm” value was -0.18 °C.

In the case of `COc1nccc(-c2c(-c3ccc(F)cc3)ncn2C2CCC(O)CC2)n1` (centres undefined), the “thermal shift delta Tm” value is -0.37 °C.

Turning to `CC(C)Nc1cc(-c2c[nH]c(C(=O)N[C@H](CO)c3cccc(Cl)c3)c2)c(Cl)cn1`, the “thermal shift delta Tm” value is 1.13 °C.

Regarding `CN1CCN(Cc2ccc(NC(=O)Nc3ccc(Oc4ccnc(N)n4)cc3)cc2C(F)(F)F)CC1`, the “thermal shift delta Tm” value is 6.74 °C.

With `O=C(NCCO)c1cccc(-c2cc(Nc3ccc(OC(F)(F)F)cc3)ncn2)c1`, the “thermal shift delta Tm” value is -0.05 °C.

For `CC(C)(O)CNc1ncc(-c2ccnc(Nc3ccnc(Cl)c3)n2)c(CC2CC2)n1`, the “thermal shift delta Tm” value is 1.97 °C.

With `O=C1NC(=O)C(c2ccccc2[N+](=O)[O-])=C1Nc1ccc(O)c(Cl)c1`, the “thermal shift delta Tm” value was -1.08 °C.

Take `CCOc1cc(N2CCC(O)CC2)ccc1Nc1ncc2c(n1)N(C)c1ccccc1C(=O)N2C`: the “thermal shift delta Tm” value is -0.64 °C.

As for `COc1ccc(-c2ccc3ncc4c(c3c2)n(-c2ccc(N3CCNCC3)c(C(F)(F)F)c2)c(=O)n4C)cn1`, the “thermal shift delta Tm” value came out at 8.11 °C.

Another test concerns LOC_OS02G17970-cb001. The description is as above. As to conditions: 12.5 µM; protein concentration 2 µM. The procedure, abridged: as §1
Regarding `O=C1NC(=O)C(=Cc2ccc(-c3ccc(F)cc3)o2)S1` (stereo in doubt), the “thermal shift delta Tm” value came out at 1.28 °C.

As for `CONC(=O)c1ccccc1Nc1cc(Nc2cc(C)nn2C(C)C)ncc1Cl`, the “thermal shift delta Tm” value amounted to 0.4 °C.

As to `O=C(O)c1ccc2c3c1cccc3c(=O)n1c3ccccc3nc21`, the “thermal shift delta Tm” value stood at 0.44 °C.

Turning to `OC1CCC(Oc2cccc3cnc(Nc4ccc5nc[nH]c5c4)nc23)CC1` (centres undefined), the “thermal shift delta Tm” value is 0.06 °C.

Take `CN1CCN(Cc2ccc(-c3cnc4[nH]cc(-c5ccc6[nH]ccc6c5)c4c3)cc2)CC1`: the “thermal shift delta Tm” value turned out to be 0.97 °C.

For `Cc1cc(N2CCOCC2)cc2[nH]c(-c3c(NC[C@@H](O)c4cccc(Cl)c4)cc[nH]c3=O)nc12`, the “thermal shift delta Tm” value is 0.82 °C.

As for `S=C(NCc1ccc2c(c1)OCO2)N1CCN(c2ncnc3c2oc2ccccc23)CC1` [Amuvatinib (MP-470)], the “thermal shift delta Tm” value was 1.14 °C.

Consider `COc1cc2c(N3CCN(C(=O)Nc4ccc(OC(C)C)cc4)CC3)ncnc2cc1OCCCN1CCCCC1` [Tandutinib (MLN518)], for which the “thermal shift delta Tm” value was -0.44 °C.

Take `COc1cc(-c2cc(-c3ccc(N4CCNCC4)cc3)cnc2C)cc(OC)c1OC`: the “thermal shift delta Tm” value is 0.44 °C.

Regarding `O=C(Nc1ccc(OC(F)(F)F)cc1)c1sccc1NCc1ccnc2ccccc12`, the “thermal shift delta Tm” value came to 0.48 °C.

Take `Cc1nc2ccc(-n3ncc(C(=O)c4cc5ccccc5[nH]4)c3N)cc2[nH]1`: the “thermal shift delta Tm” value is 1.37 °C.

Regarding `CC(C)n1ncnc1-c1cn2c(n1)-c1ccc(O[C@@H](C)C(N)=O)cc1OCC2`, the “thermal shift delta Tm” value was 1.55 °C.

Consider `O=C(O)[C@]1(Cc2cccc(Nc3nccs3)n2)CC[C@@H](Oc2cccc(Cl)c2F)CC1`, for which the “thermal shift delta Tm” value came to 0.24 °C.

On to `O=C(O)CCC(=O)Nc1ccc(Br)cn1` [Bikinin], for which the “thermal shift delta Tm” value was found to be 0.9 °C.

For the compound `CCOc1cc2ncc(C#N)c(Nc3ccc(OCc4ccccn4)c(Cl)c3)c2cc1NC(=O)/C=C/CN(C)C` [Neratinib (HKI-272)], the “thermal shift delta Tm” value worked out at 1.71 °C.

For `O=C(Nc1cccc(C(F)(F)F)c1)c1cccc2cc(Oc3cc(CO)ncn3)ccc12`, the “thermal shift delta Tm” value turned out to be 1.28 °C.

Take `CC1(C)C=Cc2c(ccc3c2OC[C@@H](c2ccc(O)cc2O)C3)O1` [Glabridin]: the “thermal shift delta Tm” value stood at 0.51 °C.

For `COc1ccccc1-c1cc(Nc2cccc(CS(N)(=O)=O)c2)ncn1`, the “thermal shift delta Tm” value is 1.02 °C.

As to `Cc1ccc(C(=O)Nc2ccc(Oc3cc4cnn(C)c4cc3-c3cn[nH]c3)c(F)c2)c(=O)n1-c1ccc(F)cc1`, the “thermal shift delta Tm” value is 1.48 °C.

For the compound `CCS(=O)(=O)c1cccc(-c2cc(C(=O)NC3CCN(C)CC3)c(C)c3[nH]c4ncc(C)cc4c23)c1`, the “thermal shift delta Tm” value was 0.54 °C.

In the case of `CCc1cncnc1N1CCN(Cc2nc3ccc(C(F)(F)F)cc3[nH]2)CC1`, the “thermal shift delta Tm” value was 0.34 °C.

With `Cc1ccc(NC(=O)c2ccc(CN3CCN(C)CC3)cc2)cc1Nc1nccc(-c2cccnc2)n1` [Imatinib (STI571)], the “thermal shift delta Tm” value was found to be 0.21 °C.

Regarding `CCn1c(=O)c(-c2ccc(Cl)cc2Cl)cc2cnc(Nc3ccc(N4CCNCC4)c(F)c3)nc21`, the “thermal shift delta Tm” value was found to be 1.08 °C.

As for `COc1cc(N2CCN(C)CC2)ccc1Nc1ncc2c(n1)N(C)c1ccccc1C(=O)N2`, the “thermal shift delta Tm” value came out at 0.53 °C.

On to `CCn1c(-c2nonc2N)nc2cnc(Oc3cccc(NC(=O)c4ccc(OCCN5CCOCC5)cc4)c3)cc21`, for which the “thermal shift delta Tm” value was found to be 1.79 °C.

For `O=C1Cc2c([nH]c3ccc(Br)cc23)-c2ccccc2N1` [Kenpaullone], the “thermal shift delta Tm” value was 2.97 °C.

As to `COC(=O)Nc1ccc(-c2nc(N3CCOCC3)c3cnn(C4CCN(C(=O)OC)CC4)c3n2)cc1`, the “thermal shift delta Tm” value came to 0.43 °C.

Regarding `Nc1ncc(-c2ccnc(Nc3ccncc3)n2)c(CC2CC2)n1`, the “thermal shift delta Tm” value is 2.16 °C.

As for `C=CC(=O)Nc1ccc2ncnc(Nc3cccc(Br)c3)c2c1`, the “thermal shift delta Tm” value is 0.66 °C.

For the compound `COc1nccc(-c2c(-c3ccc(F)cc3)ncn2C2CCC(O)CC2)n1` (centres undefined), the “thermal shift delta Tm” value was 0.65 °C.

For `CC(C)Nc1cc(-c2c[nH]c(C(=O)N[C@H](CO)c3cccc(Cl)c3)c2)c(Cl)cn1`, the “thermal shift delta Tm” value turned out to be 1.49 °C.

As for `CN1CCN(Cc2ccc(NC(=O)Nc3ccc(Oc4ccnc(N)n4)cc3)cc2C(F)(F)F)CC1`, the “thermal shift delta Tm” value stood at 1 °C.

As to `O=C(NCCO)c1cccc(-c2cc(Nc3ccc(OC(F)(F)F)cc3)ncn2)c1`, the “thermal shift delta Tm” value was 0.95 °C.

Turning to `CC(C)(O)CNc1ncc(-c2ccnc(Nc3ccnc(Cl)c3)n2)c(CC2CC2)n1`, the “thermal shift delta Tm” value is -0.17 °C.

As for `O=C1NC(=O)C(c2ccccc2[N+](=O)[O-])=C1Nc1ccc(O)c(Cl)c1`, the “thermal shift delta Tm” value is 1.06 °C.

Consider `CCOc1cc(N2CCC(O)CC2)ccc1Nc1ncc2c(n1)N(C)c1ccccc1C(=O)N2C`, for which the “thermal shift delta Tm” value was found to be 0.7 °C.

In the case of `COc1ccc(-c2ccc3ncc4c(c3c2)n(-c2ccc(N3CCNCC3)c(C(F)(F)F)c2)c(=O)n4C)cn1`, the “thermal shift delta Tm” value is 0.58 °C.
